PubChem BioAssay (EPA / NIEHS)
The source made the active and inactive calls. Rule for the calls: active = hit-call score of the fitted dose curve at least 0.9, where 1 is the maximum; inactive = score below 0.9.

What was measured:
[1] = ATG_CRE_CIS: Attagene CIS-FACTORIAL HepG2 Assay for human cAMP Responsive Element (CRE) binding protein 3 (AID 2282926); settings: HepG2 CRE cis-reporter, Attagene multiplexed mRNA; actives raise or lower the signal
In short: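 Assay format: transient reporter transfection of HepG2, 24 h treatment, total RNA isolation with DNase I step. Reporter abundance read by fluorescence after PCR and capillary separation; DMSO-normalised gain or loss fitting.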

[2] = target: CCAAT/enhancer-binding protein beta (Homo sapiens) (UniProt P17676); assay: ATG_C_EBP_CIS: Attagene CIS-FACTORIAL HepG2 Assay for human CCAAT/Enhancer Binding Protein (C/EBP) beta (AID 2282927); settings: HepG2 Attagene cis-factorial transcription factor reporter; actives raise or lower the signal
Chain of CCAAT/enhancer-binding protein beta (Homo sapiens) (P17676 whole entry, looked up): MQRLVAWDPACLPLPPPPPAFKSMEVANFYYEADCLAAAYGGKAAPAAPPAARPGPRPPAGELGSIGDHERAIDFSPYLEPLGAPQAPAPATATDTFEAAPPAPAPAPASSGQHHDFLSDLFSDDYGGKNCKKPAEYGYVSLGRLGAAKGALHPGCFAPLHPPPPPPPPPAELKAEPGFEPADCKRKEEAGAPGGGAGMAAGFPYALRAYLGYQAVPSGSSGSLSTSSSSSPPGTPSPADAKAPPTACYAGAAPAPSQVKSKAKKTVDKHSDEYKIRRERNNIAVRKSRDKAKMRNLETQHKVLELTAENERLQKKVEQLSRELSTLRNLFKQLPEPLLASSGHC
In short: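 RT-PCR/capillary electrophoresis fluorescence of reporter mRNA, 24 h post-dose, in HepG2 cells carrying transfected cis-promoter reporter units. Bidirectional curve fitting against DMSO baseline captures gain or loss of signal.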

[3] = ATG_CMV_CIS: Attagene CIS-FACTORIAL HepG2 Assay for human CMV (Internal Marker) (AID 2282928); settings: HepG2 CMV promoter reporter, transcription factor profiling; actives raise or lower the signal;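 note: endpoint acts as a background internal control marker rather than a target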
In short: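 Fluorescence intensity of RT-PCR-derived reporter fragments, resolved by capillary electrophoresis, gives the signal. HepG2 liver cells bearing transfected cis-element reporters were treated 24 h; activity in either direction was fit relative to DMSO-treated controls.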

[4] = ATG_DR4_LXR_CIS: Attagene CIS-FACTORIAL HepG2 Assay for human Liver X Receptor (LXR), DR4 submotif (AID 2282929); settings: HepG2 Attagene DR4 cis-reporter, mRNA transcription; actives raise or lower the signal
In short: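 Cells were transfected with multiple reporter transcription units, exposed to chemicals for 24 hours, then lysed for RNA. Reporter mRNA induction was measured by RT-PCR with capillary electrophoresis detection and fitted in both directions relative to DMSO.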

[5] = ATG_AP_1_CIS: Attagene CIS-FACTORIAL HepG2 Assay for human Activator Protein 1 (AP-1) (AID 2282931); settings: HepG2 Attagene cis-factorial AP-1 reporter mRNA; actives raise or lower the signal
In short: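 Endogenous transcription-factor activity in human HepG2 liver cells is read through a cis-promoter reporter transcript, sampled 24 h after dosing. Detection uses RT-PCR with capillary electrophoresis; values come from bidirectional fitting relative to DMSO.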

[6] = ATG_AP_2_CIS: Attagene CIS-FACTORIAL HepG2 Assay for human Activator Protein 2 (AP-2) (AID 2282932); settings: HepG2 AP-2 cis-reporter, Attagene transcription factor profiling; actives raise or lower the signal
In short: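 Cells (HepG2) transfected with promoter-driven reporter constructs, treated 24 h. Total RNA reverse-transcribed, reporter cDNA PCR-amplified, FAM-labelled by primer extension, digested, resolved by capillary electrophoresis. Activity fitted both directions versus DMSO.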

[7] = ATG_BRE_CIS: Attagene CIS-FACTORIAL HepG2 Assay for human Bone Morphogenetic Protein (BMP) Response Element (BRE) (AID 2282933); settings: HepG2 BMP response element reporter, Attagene transcription factor profiling; actives raise or lower the signal
In short: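 Transient MRTU transfection of human HepG2 liver cells; 24 h compound treatment; total RNA isolated, reverse-transcribed, PCR-amplified, 6-FAM labelled, HpaI-cut, capillary electrophoresis. DMSO = negative control/baseline, bidirectional fit.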

[8] = target: Retinoic acid receptor alpha (Homo sapiens) (UniProt P10276); assay: ATG_DR5_RAR_CIS: Attagene CIS-FACTORIAL HepG2 Assay for human Retinoic Acid Receptor Alpha (RARE), DR5 submotif (AID 2282934); settings: HepG2 Attagene cis-factorial RARE DR5 reporter, mRNA; actives raise or lower the signal
Chain of Retinoic acid receptor alpha (Homo sapiens) (P10276 whole entry, looked up): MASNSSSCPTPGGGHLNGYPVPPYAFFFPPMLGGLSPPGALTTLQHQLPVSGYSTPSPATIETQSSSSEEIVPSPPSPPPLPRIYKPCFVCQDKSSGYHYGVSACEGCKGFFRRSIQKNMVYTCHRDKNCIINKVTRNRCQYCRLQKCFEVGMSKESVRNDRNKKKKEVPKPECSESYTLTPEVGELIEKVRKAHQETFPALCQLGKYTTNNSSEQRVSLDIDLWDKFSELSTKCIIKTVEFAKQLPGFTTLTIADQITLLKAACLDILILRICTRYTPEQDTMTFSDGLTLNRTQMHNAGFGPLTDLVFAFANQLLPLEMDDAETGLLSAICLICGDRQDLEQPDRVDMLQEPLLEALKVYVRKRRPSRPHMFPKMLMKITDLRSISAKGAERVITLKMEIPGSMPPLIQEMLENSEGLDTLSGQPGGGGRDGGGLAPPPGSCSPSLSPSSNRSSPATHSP
In short: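 HepG2 cells transiently transfected with multiplexed reporter units under cis (DR5 RARE) promoters, so endogenous transcription factor activity is measured. After 24 h compound exposure, reporter mRNA is quantified by RT-PCR with fluorescent labelling and capillary electrophoresis; bidirectional fitting versus DMSO.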

[9] = target: Transcription factor E2F1 (Homo sapiens) (UniProt Q01094); assay: ATG_E2F_CIS: Attagene CIS-FACTORIAL HepG2 Assay for human E2F Transcription Factor 1 (AID 2282935); settings: HepG2 Attagene cis-reporter, E2F reporter RNA transcripts; actives raise or lower the signal
Chain of Transcription factor E2F1 (Homo sapiens) (Q01094 whole entry, looked up): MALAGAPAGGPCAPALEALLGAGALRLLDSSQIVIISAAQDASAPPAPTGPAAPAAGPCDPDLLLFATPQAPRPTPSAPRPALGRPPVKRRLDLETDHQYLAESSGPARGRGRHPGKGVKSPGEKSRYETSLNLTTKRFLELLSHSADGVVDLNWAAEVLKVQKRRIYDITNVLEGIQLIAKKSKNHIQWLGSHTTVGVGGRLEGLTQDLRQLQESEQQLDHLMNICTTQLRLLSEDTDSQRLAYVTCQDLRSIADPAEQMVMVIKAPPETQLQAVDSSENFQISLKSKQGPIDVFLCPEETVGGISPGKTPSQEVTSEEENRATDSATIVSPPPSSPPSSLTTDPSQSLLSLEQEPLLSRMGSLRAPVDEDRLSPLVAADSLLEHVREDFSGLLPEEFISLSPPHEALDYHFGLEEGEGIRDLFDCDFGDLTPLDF
In short: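 First, HepG2 cells were transfected with reporter transcription units. Next, they were dosed for 24 h. Then RNA was isolated, converted to cDNA, PCR-amplified, FAM-labeled, HpaI-digested and analyzed by capillary electrophoresis.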

[10] = ATG_E_Box_CIS: Attagene CIS-FACTORIAL HepG2 Assay for human Enhancer Box (E-box) (AID 2282936); settings: HepG2 E-box cis-reporter transcription, actives raise or lower the signal
In short: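 Endogenous transcription factor activity was sensed in human HepG2 liver cells through transfected cis-promoter reporter units. After 24 h of dosing, total RNA was reverse-transcribed and reporter cDNA resolved by capillary electrophoresis.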

[11] = ATG_M_61_CIS: Attagene CIS-FACTORIAL HepG2 Assay for M61 Transcription Factor (Internal Marker) (AID 2282937); settings: HepG2 Attagene CIS-FACTORIAL M61 internal marker reporter; actives raise or lower the signal
In short: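 Cells were transfected with reporter units under cis-regulatory promoters, treated with chemicals for 24 h, then lysed for RNA. Reporter transcripts were quantified by RT-PCR and capillary electrophoresis, and activity was fitted bidirectionally against DMSO.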

[12] = ATG_M_19_CIS: Attagene CIS-FACTORIAL HepG2 Assay for M19 Transcription Factor (Internal Marker) (AID 2282939); settings: HepG2 Attagene CIS-FACTORIAL M19 internal marker reporter; actives raise or lower the signal
In short: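 Transfect HepG2 with MRTU reporter library → dose chemical, 24 h → isolate total RNA, reverse-transcribe with oligo(dT) → PCR, 6-FAM label, HpaI cut (2 h, 37 C) → capillary electrophoresis. Bidirectional fit vs DMSO.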

[13] = ATG_Ets_CIS: Attagene CIS-FACTORIAL HepG2 Assay for human Erythroblast Transformation Specific (ETS) (AID 2282941); settings: HepG2 ETS cis-reporter transcription, actives raise or lower the signal
In short: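 Multiplexed reporter transcript profiling: HepG2, 24 h treatment, total RNA to cDNA, PCR, 6-FAM labelling, HpaI cut, capillary electrophoresis. Gain- or loss-of-signal fitted against DMSO.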

[14] = target: Hepatocyte nuclear factor 3-beta (Homo sapiens) (UniProt Q9Y261); assay: ATG_FoxA2_CIS: Attagene CIS-FACTORIAL HepG2 Assay for human Forkhead box A2 (FOXA2) (AID 2282942); settings: HepG2 cis-reporter transcription factor activity, 24 h; actives raise or lower the signal
Chain of Hepatocyte nuclear factor 3-beta (Homo sapiens) (Q9Y261 whole entry, looked up): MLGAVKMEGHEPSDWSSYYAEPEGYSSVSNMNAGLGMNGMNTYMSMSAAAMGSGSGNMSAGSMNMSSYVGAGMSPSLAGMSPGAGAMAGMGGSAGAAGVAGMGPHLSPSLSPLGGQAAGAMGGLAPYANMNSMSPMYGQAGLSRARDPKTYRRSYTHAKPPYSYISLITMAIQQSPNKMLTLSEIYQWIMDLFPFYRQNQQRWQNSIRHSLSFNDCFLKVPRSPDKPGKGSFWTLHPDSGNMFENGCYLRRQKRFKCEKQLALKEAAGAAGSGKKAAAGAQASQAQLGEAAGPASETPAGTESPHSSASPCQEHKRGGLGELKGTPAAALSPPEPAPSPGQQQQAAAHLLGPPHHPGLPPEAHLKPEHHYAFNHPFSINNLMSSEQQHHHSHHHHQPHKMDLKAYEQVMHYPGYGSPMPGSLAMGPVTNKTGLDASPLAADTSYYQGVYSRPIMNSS
In short: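 Endogenous transcription factor activity was read in HepG2 cells carrying transiently transfected cis-promoter reporter units. After 24 h dosing, reporter mRNA was quantified by RT-PCR and capillary electrophoresis, and values fitted bidirectionally versus DMSO.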

[15] = ATG_GATA_CIS: Attagene CIS-FACTORIAL HepG2 Assay for human GATA Binding Protein (AID 2282944); settings: HepG2 GATA cis-element reporter, Attagene multiplex mRNA; actives raise or lower the signal
In short: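 Transient MRTU transfection, HepG2, 24 h compound exposure. Total RNA → oligo(dT) RT → PCR → 6-FAM primer extension → HpaI cut → CE. Bidirectional fit vs DMSO.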

[16] = ATG_EGR_CIS: Attagene CIS-FACTORIAL HepG2 Assay for human Early Growth Response 1 (EGR1) (AID 2282938); settings: HepG2 Attagene CIS-FACTORIAL EGR reporter mRNA; actives raise or lower the signal
In short: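 Endogenous TF activity in HepG2 liver cells was gauged through cis-promoter reporter constructs transiently transfected. After 24 h dosing, reporter mRNA was quantified by RT-PCR and capillary electrophoresis, and curves fitted in both directions versus DMSO.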

[17] = ATG_ERE_CIS: Attagene CIS-FACTORIAL HepG2 Assay for Estrogen Response Element (ERE) (AID 2282940); settings: HepG2 ERE cis-reporter, Attagene RNA transcript; actives raise or lower the signal
In short: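 Transient MRTU transfection of human HepG2; cis-element promoters; 24 h dosing; total RNA → RT (oligo dT) → PCR → 6-FAM primer extension → HpaI digest → CE fluorescence. Bidirectional fit, DMSO baseline.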

[18] = ATG_FoxO_CIS: Attagene CIS-FACTORIAL HepG2 Assay for human Forkhead box O (FoxO) (AID 2282943); settings: HepG2 Attagene cis-reporter, FoxO element, mRNA; actives raise or lower the signal
In short: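 HepG2 cells transiently transfected with cis-promoter-driven multiple reporter transcription units; 24 h after chemical dosing, reporter mRNA quantified by RT-PCR, fluorescent primer extension, HpaI digestion and capillary electrophoresis. Bidirectional fitting versus DMSO baseline.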

[19] = ATG_GLI_CIS: Attagene CIS-FACTORIAL HepG2 Assay for human Zinc Finger Protein GLI1 (AID 2282945); settings: HepG2, Attagene cis-factorial reporter mRNA, GLI element; actives raise or lower the signal
In short: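 HepG2 cells transiently transfected with cis-promoter multiplexed reporter units report endogenous transcription factor activity. After 24 h chemical exposure, reporter mRNA was quantified by RT-PCR, 6-FAM labelling, HpaI digestion and capillary electrophoresis, with bidirectional fitting against DMSO.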

[20] = target: Aryl hydrocarbon receptor (Homo sapiens) (UniProt P35869); assay: ATG_Ahr_CIS: Attagene CIS-FACTORIAL HepG2 Assay for human Aryl Hydrocarbon Receptor (Ahr) (AID 2282930); settings: HepG2 AhR cis-factorial reporter transcription; actives raise or lower the signal
Chain of Aryl hydrocarbon receptor (Homo sapiens) (P35869 whole entry, looked up): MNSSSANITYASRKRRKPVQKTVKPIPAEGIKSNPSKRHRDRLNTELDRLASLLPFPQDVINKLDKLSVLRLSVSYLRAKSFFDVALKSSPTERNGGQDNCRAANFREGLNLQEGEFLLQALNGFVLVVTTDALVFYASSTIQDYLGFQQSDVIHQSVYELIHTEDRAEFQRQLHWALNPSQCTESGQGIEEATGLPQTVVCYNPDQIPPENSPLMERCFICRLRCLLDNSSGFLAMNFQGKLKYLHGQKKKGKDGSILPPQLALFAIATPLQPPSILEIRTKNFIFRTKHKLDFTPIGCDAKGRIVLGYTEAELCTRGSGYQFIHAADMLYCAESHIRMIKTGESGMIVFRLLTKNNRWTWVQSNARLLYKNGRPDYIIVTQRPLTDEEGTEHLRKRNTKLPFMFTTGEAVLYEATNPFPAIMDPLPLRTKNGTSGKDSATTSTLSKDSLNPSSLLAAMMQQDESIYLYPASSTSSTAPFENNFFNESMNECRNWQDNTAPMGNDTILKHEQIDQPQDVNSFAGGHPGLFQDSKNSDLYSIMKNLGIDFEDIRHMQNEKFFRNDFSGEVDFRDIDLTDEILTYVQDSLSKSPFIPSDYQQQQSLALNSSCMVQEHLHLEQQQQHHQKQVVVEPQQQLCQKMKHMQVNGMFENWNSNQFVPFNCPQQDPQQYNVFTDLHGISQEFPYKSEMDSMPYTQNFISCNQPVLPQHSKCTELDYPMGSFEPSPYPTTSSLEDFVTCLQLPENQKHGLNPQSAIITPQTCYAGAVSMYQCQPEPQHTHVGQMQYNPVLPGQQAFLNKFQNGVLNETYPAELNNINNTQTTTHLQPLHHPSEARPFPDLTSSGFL
In short: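 HepG2 cells transiently transfected with cis-element-driven multiplexed reporter transcription units; endogenous transcription factor activity measured as reporter mRNA 24 h after dosing. RT-PCR, 6-FAM labelling, HpaI digestion, capillary electrophoresis; bidirectional fitting versus DMSO baseline.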

## CCCCCC(CO)CCC (stereo unspecified)
[1]
  outcome: inactive
[2]
  outcome: inactive
[3]
  outcome: inactive
[4]
  outcome: inactive
[5]
  outcome: inactive
[6]
  outcome: inactive
[7]
  outcome: inactive
[8]
  outcome: inactive
[9]
  outcome: inactive
[10]
  outcome: inactive
[11]
  outcome: inactive
[12]
  outcome: inactive
[13]
  outcome: inactive
[14]
  outcome: inactive
[15]
  outcome: inactive

## Nc1cccc(S(=O)(=O)c2cccc(N)c2)c1
[1]
  outcome: inactive
[2]
  outcome: inactive
[3]
  outcome: inactive
[4]
  outcome: inactive
[6]
  outcome: inactive
[7]
  outcome: inactive
[9]
  outcome: inactive
[10]
  outcome: inactive
[11]
  outcome: inactive
[16]
  outcome: inactive
[12]
  outcome: inactive
[17]
  outcome: inactive
[13]
  outcome: inactive
[14]
  outcome: inactive
[18]
  outcome: inactive
[15]
  outcome: inactive

## O=Cc1ccc(Cl)c([N+](=O)[O-])c1
[1]
  AC50: 129 µM (active)
[2]
  outcome: inactive
[3]
  AC50: 168 µM (active)
[4]
  AC50: 48.4 µM (active)
[5]
  AC50: 25.8 µM (active)
[6]
  outcome: inactive
[7]
  AC50: 131 µM (active)
[10]
  AC50: 47.7 µM (active)
[11]
  outcome: inactive
[16]
  AC50: 129 µM (active)
[12]
  outcome: inactive
[17]
  outcome: inactive
[13]
  AC50: 134 µM (active)
[14]
  AC50: 145 µM (active)
[18]
  AC50: 128 µM (active)
[15]
  outcome: inactive
[19]
  AC50: 165 µM (active)

## Cc1ccc(C=O)s1
[1]
  outcome: inactive
[2]
  outcome: inactive
[4]
  outcome: inactive
[20]
  outcome: inactive
[5]
  outcome: inactive
[6]
  outcome: inactive
[7]
  outcome: inactive
[8]
  outcome: inactive
[9]
  outcome: inactive
[10]
  outcome: inactive
[11]
  outcome: inactive
[16]
  outcome: inactive
[12]
  outcome: inactive
[14]
  outcome: inactive
[18]
  outcome: inactive
[15]
  outcome: inactive
[19]
  outcome: inactive

## CCCC(=O)OCCC(C)CCC=C(C)C (stereo unspecified)
[1]
  outcome: inactive
[2]
  outcome: inactive
[4]
  outcome: inactive
[20]
  outcome: inactive
[5]
  outcome: inactive
[7]
  outcome: inactive
[8]
  outcome: inactive
[9]
  outcome: inactive
[10]
  outcome: inactive
[11]
  outcome: inactive
[16]
  outcome: inactive
[12]
  outcome: inactive
[13]
  outcome: inactive
[18]
  outcome: inactive
[15]
  outcome: inactive
[19]
  outcome: inactive

## O=C(O)CCSCCC(=O)O
[1]
  outcome: inactive
[2]
  outcome: inactive
[4]
  outcome: inactive
[20]
  outcome: inactive
[6]
  outcome: inactive
[7]
  outcome: inactive
[9]
  outcome: inactive
[10]
  outcome: inactive
[11]
  outcome: inactive
[16]
  outcome: inactive
[12]
  outcome: inactive
[17]
  outcome: inactive
[14]
  outcome: inactive
[18]
  outcome: inactive
[15]
  outcome: inactive
[19]
  outcome: inactive

## COc1cc2ncnc(Nc3cccc(Cl)c3)c2cc1OC
[1]
  outcome: inactive
[2]
  outcome: inactive
[4]
  outcome: inactive
[20]
  outcome: inactive
[5]
  outcome: inactive
[6]
  AC50: 5.09 µM (active)
[7]
  outcome: inactive
[9]
  outcome: inactive
[10]
  outcome: inactive
[11]
  outcome: inactive
[16]
  AC50: 19.5 µM (active)
[12]
  outcome: inactive
[17]
  outcome: inactive
[13]
  outcome: inactive
[14]
  outcome: inactive
[18]
  outcome: inactive
[15]
  outcome: inactive

## CCCCCCOC(=O)CC
[1]
  outcome: inactive
[2]
  outcome: inactive
[4]
  outcome: inactive
[20]
  outcome: inactive
[6]
  outcome: inactive
[7]
  outcome: inactive
[9]
  outcome: inactive
[10]
  outcome: inactive
[11]
  outcome: inactive
[16]
  outcome: inactive
[12]
  outcome: inactive
[17]
  outcome: inactive
[13]
  outcome: inactive
[14]
  outcome: inactive
[18]
  outcome: inactive
[15]
  outcome: inactive
[19]
  outcome: inactive
